# In all, about 66,000 compounds went through this assay and about 960 (1.5%) showed an effect of 50% or more. What follows is part of a selection rich in strong results, with near analogues and random picks from the rest.
# Tested on: Trypanosoma brucei
# Assay: Trypanosoma brucei 72 hour study
# Format: functional, organism-based
# Set-up: scale not given: in the data most compounds retested in dose-response had high values
smiles,measurement,setting,value
Cn1cc(N2Cc3nc(N4CCOCC4)ncc3C2=O)cn1,Percent Effect,"30.3 µM, […]",-24.66%
Cc1cc(C)n(-c2ccc(CNCc3ccc(OC(C)C)cc3)cn2)n1,Percent Effect,"30 µM, 30.03 µM",-15.45%
Cc1ccc(CNCc2ccc(-n3nc(C)cc3C)nc2)cc1,Percent Effect,"30 µM, 30.03 µM",-12.87%
COc1cc(CNCc2ccc(-n3nc(C)cc3C)nc2)cc(OC)c1,Percent Effect,"30.3 µM, […]",5.745%
Cc1cc(C)n(-c2ccc(CNCc3cccc(C#N)c3)cn2)n1,Percent Effect,"30.3 µM, […]",62.16%
Cc1cc(C)n(-c2ccc(CNCc3ccc(C)o3)cn2)n1,Percent Effect,"30.3 µM, […]",8.783%
Cc1cc(C)n(-c2ccc(CNCc3ccc(F)c(F)c3)cn2)n1,Percent Effect,"30.3 µM, […]",53.31%
CNC(=O)COc1ccc(CNCc2ccc(F)cc2F)cc1,Percent Effect,"30 µM, 30.03 µM",4.908%
COc1ccc(C)cc1CNCc1ccc(-n2nc(C)cc2C)nc1,Percent Effect,"30 µM, 30.03 µM",-31.15%
Cc1cc(C)n(-c2ccc(CNCc3ccc(F)cc3F)cn2)n1,Percent Effect,"30.3 µM, […]",61.76%
CCn1cc(-c2c(C)c(C3CCOC(C)(C)C3)nc(N)c2C#N)cn1 (configuration not stated),Percent Effect,"30 µM, 30.03 µM",-13.96%
Cc1ccc(C(=O)N2CCC3(CC2)CCN(Cc2ccccn2)C3=O)o1.O=C(O)C(F)(F)F,Percent Effect,"30 µM, 30.03 µM",-16.24%
CCOCC(=O)N1CCOCC2(CCN(c3ncccn3)C2)C1.O=C(O)C(F)(F)F (configuration not stated),Percent Effect,"30.3 µM, […]",-43.52%
Cc1cc(NC(=O)N(CCO)Cc2ccsc2)no1,Percent Effect,"30.3 µM, […]",3.821%
Cc1nc(CN2CC[C@@H]3O[C@@H](C(=O)N4CCOCC4)C[C@@H]32)cs1.O=C(O)C(F)(F)F,Percent Effect,"30.3 µM, […]",-22.53%
CN(CCOc1cccc(S(C)(=O)=O)c1)c1ccccc1,Percent Effect,"30 µM, 30.03 µM",-2.31%
CCCOc1ccccc1CCCNc1ncnc2oc(C)nc12,Percent Effect,"30.3 µM, […]",99.92%
CCC(CNc1ncnc2oc(C)nc12)Cc1ccccc1 (configuration not stated),Percent Effect,"30.3 µM, […]",10.79%
CCCOc1ccc(Cl)cc1CNc1ncnc2oc(C)nc12,Percent Effect,"30.3 µM, […]",18.57%
CC(=O)N1CCN(Cc2ccsc2)CC2(CC(=O)N(C)C2)C1.O=C(O)C(F)(F)F (configuration not stated),Percent Effect,"30.3 µM, […]",-65.69%
O=C(c1cc(Cl)c[nH]c1=O)N1C[C@@H]2CC[C@H](C1)N(Cc1ccccc1)C2,Percent Effect,"30 µM, 30.03 µM",-61.83%
CC(=O)N1N=C(COc2ccc(Cl)cc2)OC1c1ccccc1 (configuration not stated),Percent Effect,"30 µM, 30.03 µM",-14.14%
Cc1ccc(CC(=O)NCC(O)c2cc(Cl)cc(Cl)c2)cn1 (configuration not stated),Percent Effect,"30 µM, 30.03 µM",-24.81%
CC(C)c1cc(NC(=O)Cn2cnc3ccccc3c2=O)[nH]n1,Percent Effect,"30 µM, 30.03 µM",1.416%
CC(C)c1cc(NC(=O)c2ccncc2)[nH]n1,Percent Effect,"30.3 µM, […]",16.87%
same,Percent Effect,"10 mM, 10 mM as filed; unlikely as a test dose",-12.06%
Cc1ccc(CC(=O)Nc2cc(C(C)C)n[nH]2)cn1,Percent Effect,"30.3 µM, […]",101.5%
same,Percent Effect,"10 mM, 10 mM as filed; unlikely as a test dose",101.9%
CC(C)c1cc(NC(=O)c2ccc(C(=O)NC(C)(C)C)cc2)[nH]n1,Percent Effect,"30 µM, 30.03 µM",33.13%
Cc1ccc(C(=O)Nc2cc(C(C)C)n[nH]2)cn1,Percent Effect,"30 µM, 30.03 µM",54.96%
CC(C)c1cc(NC(=O)c2ccc(NC3CC3)nc2)[nH]n1,Percent Effect,"30 µM, 30.03 µM",40.22%
CC(C)c1cc(NC(=O)c2cccnc2)[nH]n1,Percent Effect,"30.3 µM, […]",11.06%
same,Percent Effect,"10 mM, 10 mM as filed; unlikely as a test dose",-25.28%
CC(C)c1cc(NC(=O)c2ccc([S+]([O-])C(C)C)cc2)[nH]n1 (configuration not stated),Percent Effect,"30.3 µM, […]",80.42%
same,Percent Effect,"10 mM, 10 mM as filed; unlikely as a test dose",77.43%
NCc1cnn(-c2ccccc2C(=O)NCc2ccccn2)c1,Percent Effect,"30.3 µM, […]",5.478%
O=C(O)C(F)(F)F.O=C1CC2(CCN(Cc3ccco3)C2)CN1c1ccc2c(c1)OCO2 (configuration not stated),Percent Effect,"30 µM, 30.03 µM",43.65%
CN(C)C(=O)CN1C(=O)CCC12CCN(Cc1cccn1C)CC2.O=C(O)C(F)(F)F,Percent Effect,"30.3 µM, […]",-2.653%
COc1ccc([C@@H]2CN(C(=O)CCC(F)(F)F)C[C@H]2NC(C)=O)cc1,Percent Effect,"30 µM, 30.03 µM",98.96%
COc1ccc([C@@H]2CN(C(=O)CS(C)(=O)=O)C[C@H]2NC(C)=O)cc1,Percent Effect,"30 µM, 30.03 µM",-86.91%
CCOCC(=O)N1C[C@@H](NC(C)=O)[C@H](c2ccc(OC)cc2)C1,Percent Effect,"30 µM, 30.03 µM",-1.358%
COc1cccc(CN2CCCC3(CCN(C(=O)c4ccco4)C3)C2)c1 (configuration not stated),Percent Effect,"30.3 µM, […]",7.427%
COc1cccc(CN(C)C(=O)CN2CC(n3nc(C)cc3C)C2)c1,Percent Effect,"30 µM, 30.03 µM",1.154%
Cc1cc(C)n(C2CN(CC(=O)N(C)Cc3ccsc3)C2)n1,Percent Effect,"30 µM, 30.03 µM",62.05%
Cc1cc(C)n(C2CN(CC(=O)N(C)Cc3cnn(C)c3)C2)n1,Percent Effect,"30 µM, 30.03 µM",17.09%
O=C(O)C(F)(F)F.O=C([C@H]1C[C@H]2OCC[C@H]2N(Cc2ccc(F)cc2)C1)N1CCCCO1,Percent Effect,"30.3 µM, […]",-288.9%
CCn1ccnc1CNCc1ccc(C)cc1OC(C)(C)C,Percent Effect,"30 µM, 30.03 µM",59.89%
Cc1ccc(CNC(=O)NCc2nccn2C)c(OC(C)(C)C)c1,Percent Effect,"30 µM, 30.03 µM",-10.65%
Cc1ccc(CNCc2nccn2C)c(OC(C)(C)C)c1,Percent Effect,"30 µM, 30.03 µM",-9.651%
Cl.c1nc(N2CCOCC2)ncc1-c1cncn1CCCN1CCCCC1,Percent Effect,"30.3 µM, […]",-26.24%
CCn1cc(NC(=O)NCC(O)COc2ccccc2)cn1 (configuration not stated),Percent Effect,10 µM,2.207%
Cc1ncc2c(n1)CN(CCCc1ccccc1)CC2,Percent Effect,"30.3 µM, […]",13.17%
same,Percent Effect,"10 mM, 10 mM as filed; unlikely as a test dose",-28.02%
CN1CCCCC1c1ncc2c(n1)CCN(Cc1ccccc1Cl)C2 (configuration not stated),Percent Effect,"30 µM, 30.03 µM",-6.551%
CN1CCCCC1c1ncc2c(n1)CCN(CCCc1ccccc1)C2 (configuration not stated),Percent Effect,"30.3 µM, […]",98.5%
COc1ccc(CN2CCc3nc(C4CCCCN4C)ncc3C2)cc1 (configuration not stated),Percent Effect,"30 µM, 30.03 µM",-5.648%
CN1CCCCC1c1ncc2c(n1)CCN(Cc1ccc(Cl)c(F)c1)C2 (configuration not stated),Percent Effect,"30.3 µM, […]",88.41%
CN1CCCCC1c1ncc2c(n1)CCN(Cc1ccc(F)cc1)C2 (configuration not stated),Percent Effect,"30.3 µM, […]",42.96%
O=C(C1CCOCC1)N1C[C@H]2CCC[C@@]2(COc2ccccn2)C1.O=C(O)C(F)(F)F,Percent Effect,"30 µM, 30.03 µM",15.32%
Cl.Cn1nc(C2CCCN(Cc3cc(F)cc(F)c3)C2)c2nccnc21 (configuration not stated),Percent Effect,"30.3 µM, […]",30.77%
CNC(=O)[C@@H]1C[C@@H](N)CN1C1CCN(Cc2ccccn2)CC1,Percent Effect,"30.3 µM, […]",-17.78%
CCNC(=O)[C@@H]1C[C@H](N)CN1C1CCN(c2ccccc2OC)CC1,Percent Effect,"30.3 µM, […]",99.36%
CNC(=O)[C@@H]1C[C@@H](N)CN1C1CCN(c2ccccc2F)CC1,Percent Effect,"30.3 µM, […]",11.28%
O=C(NCCCn1nc2ccccn2c1=O)Nc1ccccc1,Percent Effect,"30.3 µM, […]",-36.69%
OC(COCc1ccco1)CSc1nnc2ccccn12 (configuration not stated),Percent Effect,"30.3 µM, […]",-18.97%
Cc1ccc(-n2c(C)nnc2SCC(O)COCc2ccco2)cc1 (configuration not stated),Percent Effect,"30.3 µM, […]",100%
OC(COCc1ccco1)CN1CCC(Cn2cccn2)CC1 (configuration not stated),Percent Effect,"30 µM, 30.03 µM",-22.56%
N#Cc1ccc(OCC(O)CN2CCC(c3ccn[nH]3)CC2)cc1 (configuration not stated),Percent Effect,10 µM,5.752%
OC(COc1ccccc1)CN1CCC(c2ccn[nH]2)CC1 (configuration not stated),Percent Effect,"30 µM, 30.03 µM",-29.13%
OC(COc1ccc(F)cc1)CN1CCC(c2ccn[nH]2)CC1 (configuration not stated),Percent Effect,10 µM,90.5%
CN1[C@H](Cn2cccn2)C[C@@H]2CN(Cc3cccs3)CC[C@@H]21.O=C(O)C(F)(F)F.O=C(O)C(F)(F)F.O=C(O)C(F)(F)F,Percent Effect,"30.3 µM, […]",-3.772%
CN(C)CCn1c([C@H]2CCCO2)cc2cccnc21,Percent Effect,"30.3 µM, […]",1.858%
O=C(O)C(F)(F)F.O=S(=O)(C1CC1)N1CC[C@]2(C[C@@H](Oc3ncccc3F)CO2)C1,Percent Effect,"30 µM, 30.03 µM",13.6%
CC(C)CN1C[C@H]2CCN(c3ncccn3)CC[C@H]2S1(=O)=O.O=C(O)C(F)(F)F,Percent Effect,"30 µM, 30.03 µM",7.131%
Cc1cnc(N2CC[C@@H]3CN(CCC(C)C)S(=O)(=O)[C@@H]3CC2)nc1,Percent Effect,"30.3 µM, […]",13.68%
CCc1cnc(N2CC[C@@H]3CN(CCC(C)C)S(=O)(=O)[C@@H]3CC2)nc1.O=C(O)C(F)(F)F,Percent Effect,"30.3 µM, […]",50.26%
COc1ccccc1OCCc1cc(C2CCNC2)n[nH]1.Cl.Cl (configuration not stated),Percent Effect,"30.3 µM, […]",-27.23%
CC(=O)N1CCN(C)CC(COCc2ccccc2)C1 (configuration not stated),Percent Effect,"30.3 µM, […]",18.55%
Cc1cnc(C(=O)N2CCC(COCc3ccccc3)C2)cn1 (configuration not stated),Percent Effect,"30.3 µM, […]",-6.003%
CC(C)(C)C(=O)N1CCC(COCc2ccccc2)C1 (configuration not stated),Percent Effect,"30.3 µM, […]",100.1%
Cc1nn(C)c2c(=O)n(CC(=O)NCc3ccccn3)ccc12,Percent Effect,"30 µM, 30.03 µM",-0.211%
C[S+]([O-])CCNC(=O)Nc1cc(F)ccc1-n1cccn1 (configuration not stated),Percent Effect,"30.3 µM, […]",-162.3%
CC(C)C(CCO)NC(=O)Nc1cc(F)ccc1-n1cccn1 (configuration not stated),Percent Effect,"30.3 µM, […]",-14.63%
CC(C)C(O)CCNC(=O)Nc1cc(F)ccc1-n1cccn1 (configuration not stated),Percent Effect,"30.3 µM, […]",88.94%
CN(CCO)C[C@@H]1CN(C2CCN(c3ccccc3Cl)CC2)C[C@@H]1CO,Percent Effect,"30 µM, 30.03 µM",13.3%
CC1CN(CC2CCCC2)CCN1c1ccc2nncn2n1 (configuration not stated),Percent Effect,"30 µM, 30.03 µM",98.48%
COc1cccc(CN2CCN(c3ccc4nncn4n3)C(C)C2)c1 (configuration not stated),Percent Effect,"30 µM, 30.03 µM",97.2%
CC1CN(Cc2cccnc2)CCN1c1ccc2nncn2n1 (configuration not stated),Percent Effect,"30.3 µM, […]",7.126%
same,Percent Effect,"10 mM, 10 mM as filed; unlikely as a test dose",-16.61%
CC1CN(CC(=O)NC2CCCC2)CCN1c1ccc2nncn2n1 (configuration not stated),Percent Effect,"30 µM, 30.03 µM",-13.42%
CC1CN(Cc2cccc(C#N)c2)CCN1c1ccc2nncn2n1 (configuration not stated),Percent Effect,"30 µM, 30.03 µM",-20.22%
CC1CN(CC2CCCCC2)CCN1c1ccc2nncn2n1 (configuration not stated),Percent Effect,"30 µM, 30.03 µM",-45.41%
CC(C)(C)c1nc(CNC(=O)N2CCc3ccccc3C2CO)no1 (configuration not stated),Percent Effect,"30.3 µM, […]",6.013%
Cc1cc(C(=O)N2CCOC(c3nc(C(C)C)n[nH]3)C2)c(C)s1 (configuration not stated),Percent Effect,"30.3 µM, […]",17.14%
CC(C)(CO)Nc1cc(-c2cn[nH]c2)ncn1.Cl,Percent Effect,"30.3 µM, […]",-11.12%
Cc1cc(-c2cnc(N3CCC(O)CC3)nc2-c2cccnc2C)on1,Percent Effect,"30.3 µM, […]",-31.41%
Cc1cc(-c2cnc(N3CCNC(=O)C3)nc2-c2cccnc2C)on1,Percent Effect,"30 µM, 30.03 µM",16.74%
Cc1cc(-c2cnc(N3CCCC(C)C3)nc2-c2cccnc2C)on1.Cl (configuration not stated),Percent Effect,"30.3 µM, […]",58.57%
Cc1cc(-c2cnc(N3CCCC(C)C3)nc2C(C)C)on1 (configuration not stated),Percent Effect,"30.3 µM, […]",-16.22%
Cc1cc(-c2cnc(N3CCCCCC3)nc2-c2cccnc2C)on1,Percent Effect,"30.3 µM, […]",55.42%
Cc1cc(-c2cnc(N3CCOCC3)nc2-c2cccnc2C)on1,Percent Effect,"30.3 µM, […]",-10.3%
Cc1ccc(-c2ccnc(NC(c3ncccc3C)C3CC3)n2)c(C)n1 (configuration not stated),Percent Effect,"30 µM, 30.03 µM",-69.26%
